Data: PubChem BioAssay (NCI)
Compounds without any hit were thinned out: in the full panel of roughly 79,000, 15% have a hit. Activity calls are given as the source filed them. Cut-off read from the data, not from the text of the source: active = growth inhibition above about 70%; inactive = the rest.

Key:
[1] = NCI Yeast Anticancer Drug Screen. Data for the rad52 strain (AID 147);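 note: 0% = growth of vehicle-treated control cultures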; conditions: S. cerevisiae rad52 mutant growth inhibition, stronger effect = higher value
Outline: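 Growth of repair-deficient yeast cells was compared between compound-treated and vehicle-treated cultures to give percent inhibition.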

[2] = NCI Yeast Anticancer Drug Screen. Data for the wt1 strain (AID 149);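 note: 0% = growth of vehicle-treated wt1 cultures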; conditions: S. cerevisiae wt1 strain (SPY 50644) growth inhibition, stronger effect = higher value
Outline: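 Each compound is tested on wt1 yeast and the loss of growth versus vehicle gives the inhibition value.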

[3] = NCI Yeast Anticancer Drug Screen. Data for the rad50EPP+ strain (AID 151);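 note: 0% = growth of vehicle-treated control cultures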; conditions: S. cerevisiae rad50 mutant strain, stronger effect = higher value
Outline: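 Measured: growth inhibition of rad50EPP+ yeast. Reference: vehicle-treated controls. Screen uses strains with defined genetic alterations in DNA damage repair or cell cycle control.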

[4] = NCI Yeast Anticancer Drug Screen. Data for the mgt1 strain (AID 153); conditions: S. cerevisiae mgt1 mutant growth inhibition, stronger effect = higher value
Outline: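 Compounds were applied to mgt1 mutant yeast, and growth was then compared against vehicle-treated control cultures to give percent inhibition.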

[5] = NCI Yeast Anticancer Drug Screen. Data for the rad50 strain (AID 155);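 note: 0% = growth of vehicle-only cultures of the same strain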; conditions: S. cerevisiae rad50 strain growth inhibition, stronger effect = higher value
Outline: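 Vehicle-treated cultures provide the reference for the growth inhibition reported for compound-exposed, repair-deficient yeast.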

[6] = NCI Yeast Anticancer Drug Screen. Data for the mec2-1 strain (AID 157); conditions: S. cerevisiae mec2-1 strain, stronger effect = higher value
Outline: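 Compounds were applied to mec2-1 yeast cells. Their growth was then compared with that of vehicle-treated cultures to give growth inhibition.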

[7] = NCI Yeast Anticancer Drug Screen. Data for the rad14 strain (AID 159);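 note: 0% = growth of vehicle-treated control cultures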; conditions: S. cerevisiae rad14 strain growth inhibition, stronger effect = higher value
Outline: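 Inhibition of growth is reported for a repair-deficient yeast mutant following compound treatment, calculated relative to cultures that received vehicle.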

[8] = NCI Yeast Anticancer Drug Screen. Data for the sgs1 mgt1 strain (AID 161);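 note: 0% = growth of cultures given vehicle only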; conditions: S. cerevisiae sgs1 mgt1 strain, stronger effect = higher value
Outline: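 Compounds are added to genetically altered yeast, and growth is compared with cultures given vehicle alone to give percent inhibition.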

[9] = NCI Yeast Anticancer Drug Screen. Data for the CLN2oe strain (AID 163);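 note: 0% = growth of vehicle-only control cultures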; conditions: S. cerevisiae CLN2oe strain, stronger effect = higher value
Outline: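 Cells of an engineered yeast line with disturbed cell-cycle regulation are treated with compound. Inhibition of growth is then calculated relative to the vehicle-treated reference.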

[10] = NCI Yeast Anticancer Drug Screen. Data for the cln2 rad14 strain (AID 165);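 note: 0% = growth equal to vehicle treated cultures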; conditions: S. cerevisiae cln2 rad14 strain, stronger effect = higher value
Outline: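 Strain: cln2 rad14 yeast, altered in cell cycle control and DNA damage repair. Read-out: growth inhibition vs vehicle.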

[11] = NCI Yeast Anticancer Drug Screen. Data for the bub3 strain (AID 167); conditions: S. cerevisiae bub3 mutant strain, stronger effect = higher value
Outline: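 Mutant yeast screening strain plus compound; vehicle-treated cultures serve as the 0% inhibition reference.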

[12] = NCI Yeast Anticancer Drug Screen. Data for the wt2 strain (AID 169); conditions: S. cerevisiae wt2 strain growth inhibition, stronger effect = higher value
Outline: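 Growth of compound-treated yeast is measured and expressed as inhibition relative to vehicle-only controls.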

[13] = NCI Yeast Anticancer Drug Screen. Data for the mlh1 strain (AID 171);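 note: 0% = growth of vehicle-treated control cultures of the same strain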; conditions: S. cerevisiae mlh1 strain growth inhibition, stronger effect = higher value
Outline: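 Test agents were incubated with yeast bearing a defined DNA damage repair or cell cycle control alteration; values are growth inhibition normalised to vehicle-treated cultures.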

[14] = NCI Yeast Anticancer Drug Screen. Data for the sgs1 strain (AID 173);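 note: 0% = growth of vehicle-only control cultures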; conditions: S. cerevisiae sgs1 mutant, stronger effect = higher value
Outline: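 Strain with an altered DNA repair or cell cycle pathway exposed to compound. Growth then measured. Value = inhibition versus vehicle control.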

[15] = NCI Yeast Anticancer Drug Screen. Data for the mlh1 rad18 strain (AID 175); conditions: S. cerevisiae mlh1 rad18 strain growth inhibition, stronger effect = higher value
Outline: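 A repair-deficient yeast strain is exposed to test compound, and growth is scored relative to vehicle-treated controls.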

[16] = NCI Yeast Anticancer Drug Screen. Data for the rad18 strain (AID 177); conditions: S. cerevisiae rad18 mutant growth inhibition, stronger effect = higher value
Outline: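 DNA-repair-defective yeast; compound treatment; growth inhibition scored against vehicle.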

[17] = at 5.0 µM (retest, dose inferred, filed as 0.5)
[18] = at 50.0 µM (retest, dose inferred, filed as 5.0)

Measured: growth inhibition

CC(C)(N=Nc1ccc(Cl)cc1)[N+](=O)[O-]
active: [1]; at 11.0 µM 90% | [1]; at 33.0 µM 97% | [1]; at 100.0 µM 97% | [2]; at 33.0 µM 98% | [2]; at 100.0 µM 98% | [3]; at 33.0 µM 90% | [3]; at 100.0 µM 96% | [4]; at 11.0 µM 79% | [4]; at 33.0 µM 98% | [4]; at 100.0 µM 99% | [5]; at 11.0 µM 93% | [5]; at 33.0 µM 98% | [5]; [18] 98% | [5]; at 50.0 µM 99% | [5]; at 100.0 µM 98% | [6]; at 33.0 µM 98% | [6]; [18] 99% | [6]; at 50.0 µM 98.9% | [6]; at 100.0 µM 98% | [7]; at 11.0 µM 76% | [7]; at 33.0 µM 97% | [7]; at 100.0 µM 97% | [8]; [18] 98% | [8]; at 50.0 µM 98.7% | [9]; at 11.0 µM 83% | [9]; at 33.0 µM 97% | [9]; at 100.0 µM 98% | [10]; [18] 98% | [10]; at 50.0 µM 98.5% | [11]; at 11.0 µM 82% | [11]; at 33.0 µM 97% | [11]; [18] 99% | [11]; at 50.0 µM 99% | [11]; at 100.0 µM 98% | [12]; at 11.0 µM 88% | [12]; at 33.0 µM 98% | [12]; at 100.0 µM 98% | [13]; at 11.0 µM 77% | [13]; at 33.0 µM 98% | [13]; at 100.0 µM 99% | [14]; at 11.0 µM 95% | [14]; at 33.0 µM 98% | [14]; at 100.0 µM 98% | [15]; [18] 98% | [15]; at 50.0 µM 98.7% | [16]; at 11.0 µM 94% | [16]; at 33.0 µM 98% | [16]; at 100.0 µM 96%
inactive: [1]; at 1.2 µM 17% | [1]; at 3.7 µM 27% | [2]; at 1.2 µM 10% | [2]; at 3.7 µM 12% | [2]; at 11.0 µM 68% | [3]; at 1.2 µM 13% | [3]; at 3.7 µM 17% | [3]; at 11.0 µM 60% | [4]; at 1.2 µM 12% | [4]; at 3.7 µM 22% | [5]; at 1.2 µM 15% | [5]; at 3.7 µM 35% | [5]; [17] 47% | [6]; at 1.2 µM -1% | [6]; at 3.7 µM 9% | [6]; [17] 28% | [6]; at 11.0 µM 64% | [7]; at 1.2 µM 16% | [7]; at 3.7 µM 21% | [8]; [17] 35% | [9]; at 1.2 µM 14% | [9]; at 3.7 µM 19% | [10]; [17] -1% | [11]; at 1.2 µM 19% | [11]; at 3.7 µM 18% | [11]; [17] 27% | [12]; at 1.2 µM 12% | [12]; at 3.7 µM 15% | [13]; at 1.2 µM 3% | [13]; at 3.7 µM 11% | [14]; at 1.2 µM 11% | [14]; at 3.7 µM 19% | [15]; [17] 47% | [16]; at 1.2 µM 15% | [16]; at 3.7 µM 23%

CC(C)OC(=O)NNc1c(Cl)cc(Cl)cc1Cl
active: [3]; at 33.0 µM 74% | [3]; at 100.0 µM 79% | [11]; at 33.0 µM 76% | [11]; [18] 82% | [11]; at 50.0 µM 93.2% | [11]; at 100.0 µM 81%
inactive: [1]; at 1.2 µM -2% | [1]; at 3.7 µM -2% | [1]; at 11.0 µM 2% | [1]; at 33.0 µM 6% | [1]; at 100.0 µM 5% | [2]; at 1.2 µM -2% | [2]; at 3.7 µM -3% | [2]; at 11.0 µM -4% | [2]; at 33.0 µM -3% | [2]; at 100.0 µM -5% | [3]; at 1.2 µM 10% | [3]; at 3.7 µM 31% | [3]; at 11.0 µM 49% | [4]; at 1.2 µM -2% | [4]; at 3.7 µM -2% | [4]; at 11.0 µM 2% | [4]; at 33.0 µM 8% | [4]; at 100.0 µM 5% | [5]; at 1.2 µM -2% | [5]; at 3.7 µM 7% | [5]; [17] 18% | [5]; at 11.0 µM 18% | [5]; at 33.0 µM 16% | [5]; [18] 28% | [5]; at 50.0 µM 2.75% | [5]; at 100.0 µM 13% | [6]; at 1.2 µM -3% | [6]; at 3.7 µM -3% | [6]; [17] 0% | [6]; at 11.0 µM 0% | [6]; at 33.0 µM 1% | [6]; [18] 10% | [6]; at 50.0 µM 3.15% | [6]; at 100.0 µM 0% | [7]; at 1.2 µM -4% | [7]; at 3.7 µM -2% | [7]; at 11.0 µM 2% | [7]; at 33.0 µM 7% | [7]; at 100.0 µM 7% | [8]; [17] 4% | [8]; [18] 24% | [8]; at 50.0 µM 15.2% | [9]; at 1.2 µM 1% | [9]; at 3.7 µM 5% | [9]; at 11.0 µM 14% | [9]; at 33.0 µM 19% | [9]; at 100.0 µM 18% | [10]; [17] 14% | [10]; [18] 21% | [10]; at 50.0 µM 12.3% | [11]; at 1.2 µM 26% | [11]; at 3.7 µM 38% | [11]; [17] 36% | [11]; at 11.0 µM 58% | [12]; at 1.2 µM 2% | [12]; at 3.7 µM 3% | [12]; at 11.0 µM 2% | [12]; at 33.0 µM 9% | [12]; at 100.0 µM 17% | [13]; at 1.2 µM -2% | [13]; at 3.7 µM -1% | [13]; at 11.0 µM 4% | [13]; at 33.0 µM 8% | [13]; at 100.0 µM 8% | [14]; at 1.2 µM -3% | [14]; at 3.7 µM -2% | [14]; at 11.0 µM 0% | [14]; at 33.0 µM 8% | [14]; at 100.0 µM 9% | [15]; [17] 10% | [15]; [18] 38% | [15]; at 50.0 µM 24.9% | [16]; at 1.2 µM 0% | [16]; at 3.7 µM 15% | [16]; at 11.0 µM 33% | [16]; at 33.0 µM 40% | [16]; at 100.0 µM 27%

O=C(O)c1cc2c(cc1S(=O)(=O)O)C1C(C3C2C2(Cl)C(Cl)=C(Cl)C3(Cl)C2(Cl)Cl)C2(Cl)C(Cl)=C(Cl)C1(Cl)C2(Cl)Cl (stereo unspecified)
inactive: [1]; at 1.2 µM 0% | [1]; at 3.7 µM 3% | [1]; at 11.0 µM 13% | [2]; at 1.2 µM 2% | [2]; at 3.7 µM 0% | [2]; at 11.0 µM 3% | [2]; at 33.0 µM 62% | [3]; at 1.2 µM 3% | [3]; at 3.7 µM -2% | [3]; at 11.0 µM -52% | [3]; at 33.0 µM -84% | [3]; at 100.0 µM 61% | [4]; at 1.2 µM 2% | [4]; at 3.7 µM -1% | [4]; at 11.0 µM 22% | [5]; at 1.2 µM 2% | [5]; at 3.7 µM 1% | [5]; [17] 17% | [5]; at 11.0 µM 9% | [5]; at 33.0 µM 63% | [6]; at 1.2 µM -3% | [6]; at 3.7 µM -2% | [6]; [17] 20% | [6]; at 11.0 µM 0% | [7]; at 1.2 µM 0% | [7]; at 3.7 µM 3% | [7]; at 11.0 µM 24% | [8]; [17] 37% | [9]; at 1.2 µM -4% | [9]; at 3.7 µM -5% | [9]; at 11.0 µM -11% | [9]; at 33.0 µM 51% | [10]; [17] 11% | [11]; at 1.2 µM -3% | [11]; at 3.7 µM -5% | [11]; [17] 2% | [11]; at 11.0 µM -11%
active: [1]; at 33.0 µM 78% | [1]; at 100.0 µM 95% | [2]; at 100.0 µM 96% | [4]; at 33.0 µM 92% | [4]; at 100.0 µM 96% | [5]; [18] 96% | [5]; at 50.0 µM 96.2% | [5]; at 100.0 µM 90% | [6]; at 33.0 µM 85% | [6]; [18] 96% | [6]; at 50.0 µM 95.4% | [6]; at 100.0 µM 96% | [7]; at 33.0 µM 84% | [7]; at 100.0 µM 96% | [8]; [18] 97% | [8]; at 50.0 µM 94.4% | [9]; at 100.0 µM 88% | [10]; [18] 97% | [10]; at 50.0 µM 93.7% | [11]; at 33.0 µM 74% | [11]; [18] 98% | [11]; at 50.0 µM 94.8% | [11]; at 100.0 µM 94%
